A short description of assay [1]: ATG_GRE_CIS: Attagene CIS-FACTORIAL HepG2 Assay for human Glucocorticoid Response Elements (GRE) (AID 2282947). To be noted: HepG2 GRE cis-reporter, Attagene multiplex mRNA; AC50: actives raise or lower the signal unless noted; outcome: actives raise or lower the signal unless noted. The procedure, abridged: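 Cells (HepG2) bearing transfected cis-promoter reporter transcription units were treated with chemical for 24 hours. Reporter mRNA was measured via RT-PCR with capillary electrophoresis, and activity was fitted in both directions relative to DMSO.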

The nature of assay [2]: ATG_ISRE_CIS: Attagene CIS-FACTORIAL HepG2 Assay for human Interferon Regulatory Factor 1 (IRF1) binding to an Interferon-Stimulated Response Element (ISRE) (AID 2282948). To be noted: HepG2 ISRE cis-reporter (Attagene), mRNA transcription readout; actives raise or lower the signal. A digest of the protocol: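 Multiplexed mRNA reporter readout in human liver HepG2 cells: cis-element-driven reporters transfected, compound added for 24 h, transcripts amplified, fluorescently labelled and sized by capillary electrophoresis; curve fitting bidirectional against DMSO.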

A short description of assay [3]: ATG_M_32_CIS: Attagene CIS-FACTORIAL HepG2 Assay for M32 Transcription Factor (Internal Marker) (AID 2282949).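 Further: background control marker of the multiplexed CIS panel rather than a real target.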 The note with it: HepG2 Attagene cis-factorial M32 reporter, mRNA; actives raise or lower the signal. The procedure, abridged:
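HepG2 human liver cells transiently transfected with cis-promoter-driven multiple reporter transcription units, dosed 24 h. Reporter mRNA quantified by RT-PCR, FAM-labelled primer extension, HpaI digest and capillary electrophoresis; bidirectional fit versus DMSO baseline.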

A short description of assay [4]: ATG_M_06_CIS: Attagene CIS-FACTORIAL HepG2 Assay for M06 Transcription Factor (Internal Marker) (AID 2282950). The note with it: HepG2 Attagene CIS-FACTORIAL M06 internal marker reporter; actives raise or lower the signal. The procedure, abridged: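 One of many multiplexed endpoints: HepG2 reporter mRNA after 24 h dosing, detected by RT-PCR and capillary electrophoresis fluorescence; gain or loss of signal analysed against DMSO.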

The target in assay [5] is Hypoxia-inducible factor 1-alpha (Homo sapiens) (UniProt Q16665). Put plainly: ATG_HIF1a_CIS: Attagene CIS-FACTORIAL HepG2 Assay for human Hypoxia Inducible Factor 1 (HIF1A) (AID 2282951). To be noted: HepG2 Attagene cis-factorial HIF1a reporter transcription; actives raise or lower the signal. The procedure, abridged:
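In this multiplexed cell assay, HepG2 cells bearing transfected cis reporters are dosed for 24 h and reporter mRNA is read by RT-PCR plus capillary electrophoresis; signal increases and decreases are both scored against DMSO.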

The target of assay [6] is Hepatocyte nuclear factor 6 (Homo sapiens) (UniProt Q9UBC0). In words: ATG_HNF6_CIS: Attagene CIS-FACTORIAL HepG2 Assay for human Hepatocyte Nuclear Factor 6 (HNF6) (AID 2282952). To be noted: HepG2 Attagene cis-factorial HNF6 reporter transcription; actives raise or lower the signal. The procedure, abridged:
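Endogenous transcription factor activity in human HepG2 liver cells was captured through cis-regulated reporter constructs. After 24 h treatment, reporter mRNA was measured by RT-PCR with capillary electrophoresis, and activity was fitted in both directions relative to DMSO.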

Assay [7] deals with Heat shock factor protein 1 (Homo sapiens) (UniProt Q00613). Put plainly: ATG_HSE_CIS: Attagene CIS-FACTORIAL HepG2 Assay for human Heat Shock Transcription Factor 1 (HSE) (AID 2282953). The note with it: HepG2 HSE cis-reporter, Attagene RNA transcription; actives raise or lower the signal. A digest of the protocol: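 Using HepG2 with transfected cis-driven reporter constructs, compound effects on endogenous factor activity are scored as reporter mRNA change at 24 h. Detection: RT-PCR, HpaI digestion, capillary electrophoresis; bidirectional fitting to DMSO.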
Heat shock factor protein 1 (Homo sapiens), sequence (Q00613 whole entry, looked up): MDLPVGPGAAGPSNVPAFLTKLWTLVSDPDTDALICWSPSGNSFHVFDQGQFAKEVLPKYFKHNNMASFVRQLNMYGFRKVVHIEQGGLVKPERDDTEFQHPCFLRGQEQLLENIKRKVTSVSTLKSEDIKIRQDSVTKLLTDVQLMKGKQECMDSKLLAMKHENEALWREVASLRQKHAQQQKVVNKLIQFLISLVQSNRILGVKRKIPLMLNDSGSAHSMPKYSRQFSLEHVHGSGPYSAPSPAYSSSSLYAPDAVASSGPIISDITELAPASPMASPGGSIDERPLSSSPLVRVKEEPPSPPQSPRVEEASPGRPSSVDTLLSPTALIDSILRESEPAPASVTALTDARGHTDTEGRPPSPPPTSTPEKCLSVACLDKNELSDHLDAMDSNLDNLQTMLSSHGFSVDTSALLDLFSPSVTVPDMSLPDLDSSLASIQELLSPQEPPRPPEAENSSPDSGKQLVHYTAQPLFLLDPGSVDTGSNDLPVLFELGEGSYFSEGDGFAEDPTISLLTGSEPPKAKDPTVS

The nature of assay [8]: ATG_MRE_CIS: Attagene CIS-FACTORIAL HepG2 Assay for human Metal Responsive Element (MRE) (AID 2282954). The note with it: HepG2 MRE cis-reporter transcription, Attagene multiplex; actives raise or lower the signal. A digest of the protocol:
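Cells were transfected with cis-promoter reporter transcription units, then dosed for 24 h. RNA was reverse-transcribed, amplified, fluorescently labelled and resolved by capillary electrophoresis, and activity was fitted in both directions relative to DMSO.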

Assay [9] can be described thus: ATG_PBREM_CIS: Attagene CIS-FACTORIAL HepG2 Assay for human Phenobarbital-responsive Enhancer Module (PBREM) (AID 2282955). To be noted: HepG2 PBREM cis-reporter, Attagene multiplexed transcription; actives raise or lower the signal. The procedure, abridged:
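After a 24 h incubation with test chemical, transfected HepG2 cells yield total RNA; reporter-specific RT-PCR products are fluorescently labelled, HpaI-digested and resolved by capillary electrophoresis against ROX size standards.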

In assay [10] the target is Paired box protein Pax-6 (Homo sapiens) (UniProt P26367). Put plainly: ATG_Pax6_CIS: Attagene CIS-FACTORIAL HepG2 Assay for human Paired Box 6 (PAX6) (AID 2282956). To be noted: HepG2 CIS-FACTORIAL PAX6 reporter transcription, RNA readout; actives raise or lower the signal. The procedure, abridged:
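Fluorescent RT-PCR products separated by capillary electrophoresis report PAX6-linked promoter mRNA in HepG2 cells 24 h post-dose. Curves fitted bidirectionally, DMSO as negative control.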

This passage reports outcome and AC50 results from PubChem BioAssay (EPA / NIEHS).

Calls of active or inactive are those of the source. How the source made its calls: active means hit-call score of the fitted dose curve at least 0.9, where 1 is the maximum; inactive means score below 0.9.

Paired box protein Pax-6 (Homo sapiens), sequence (P26367 whole entry, looked up): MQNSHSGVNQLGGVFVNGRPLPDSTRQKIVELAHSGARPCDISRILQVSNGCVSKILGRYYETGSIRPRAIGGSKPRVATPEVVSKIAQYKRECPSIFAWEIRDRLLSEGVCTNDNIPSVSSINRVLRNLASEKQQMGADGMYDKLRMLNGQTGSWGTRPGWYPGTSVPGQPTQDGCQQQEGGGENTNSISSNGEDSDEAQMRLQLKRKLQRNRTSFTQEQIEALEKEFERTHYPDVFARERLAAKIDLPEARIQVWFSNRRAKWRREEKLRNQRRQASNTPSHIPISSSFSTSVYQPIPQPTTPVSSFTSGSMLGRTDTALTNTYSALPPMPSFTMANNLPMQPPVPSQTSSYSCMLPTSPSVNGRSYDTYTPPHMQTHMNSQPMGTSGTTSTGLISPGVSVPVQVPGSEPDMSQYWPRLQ
Hepatocyte nuclear factor 6 (Homo sapiens), sequence (Q9UBC0 whole entry, looked up): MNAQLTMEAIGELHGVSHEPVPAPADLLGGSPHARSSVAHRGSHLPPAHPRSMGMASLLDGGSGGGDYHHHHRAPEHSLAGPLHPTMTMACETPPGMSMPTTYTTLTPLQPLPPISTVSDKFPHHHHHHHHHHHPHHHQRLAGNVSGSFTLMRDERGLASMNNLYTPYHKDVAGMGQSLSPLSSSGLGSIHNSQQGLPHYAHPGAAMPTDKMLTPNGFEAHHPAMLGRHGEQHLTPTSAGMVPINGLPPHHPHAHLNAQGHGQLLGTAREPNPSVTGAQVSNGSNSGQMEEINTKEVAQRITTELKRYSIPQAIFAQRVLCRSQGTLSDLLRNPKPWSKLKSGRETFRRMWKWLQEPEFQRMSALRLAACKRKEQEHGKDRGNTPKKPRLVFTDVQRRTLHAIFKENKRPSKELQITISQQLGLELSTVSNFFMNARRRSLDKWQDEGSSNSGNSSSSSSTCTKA
Hypoxia-inducible factor 1-alpha (Homo sapiens), sequence (Q16665 whole entry, looked up): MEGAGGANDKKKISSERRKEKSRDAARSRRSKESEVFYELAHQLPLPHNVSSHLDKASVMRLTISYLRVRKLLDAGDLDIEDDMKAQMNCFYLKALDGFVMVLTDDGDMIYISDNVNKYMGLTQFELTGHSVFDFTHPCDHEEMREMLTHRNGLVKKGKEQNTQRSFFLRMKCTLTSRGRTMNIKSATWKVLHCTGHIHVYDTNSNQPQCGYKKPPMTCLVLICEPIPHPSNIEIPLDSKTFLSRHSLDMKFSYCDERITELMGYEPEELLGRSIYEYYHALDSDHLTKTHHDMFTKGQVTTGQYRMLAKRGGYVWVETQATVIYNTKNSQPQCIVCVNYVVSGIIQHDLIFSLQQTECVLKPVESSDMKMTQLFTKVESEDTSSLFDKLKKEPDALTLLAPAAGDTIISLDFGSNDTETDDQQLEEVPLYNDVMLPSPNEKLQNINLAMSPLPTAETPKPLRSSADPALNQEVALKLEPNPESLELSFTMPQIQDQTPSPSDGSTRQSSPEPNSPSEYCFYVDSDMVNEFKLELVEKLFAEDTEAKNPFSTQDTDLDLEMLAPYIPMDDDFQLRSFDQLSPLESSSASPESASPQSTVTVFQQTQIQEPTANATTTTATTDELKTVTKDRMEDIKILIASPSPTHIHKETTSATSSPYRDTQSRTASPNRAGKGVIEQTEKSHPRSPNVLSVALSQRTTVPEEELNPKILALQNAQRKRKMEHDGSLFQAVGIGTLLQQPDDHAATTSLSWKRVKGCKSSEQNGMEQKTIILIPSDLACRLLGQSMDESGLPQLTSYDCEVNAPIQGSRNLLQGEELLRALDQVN

With `CCO[Si](CCC1CCC2OC2C1)(OCC)OCC` (configuration not stated), the molecule was classed as inactive in [1], in assay [2], in [3], in assay [4], in assay [5] and in assay [6]. Moreover, the call in assay [7], in assay [8], in assay [9] and in assay [10] was inactive.

For the molecule `NC(C(F)(F)F)C(F)(F)F`, the molecule was called inactive in assay [1], in assay [2], in [3], in [4], in [5] and in [6]. Further, the call in assay [7], in [8] and in assay [10] was inactive.

In the case of `Brc1ccc(Oc2ccc(Br)cc2Br)cc1`, the molecule was classed as inactive in [1], in assay [2], in assay [3], in assay [4], in [5] and in [6]. Further, the outcome in assay [7], in assay [8], in assay [9] and in assay [10] was inactive.

`NCc1cccc(CN)c1`: the result in assay [1], in assay [2], in assay [3], in assay [4], in assay [6] and in [7] was inactive. For the same molecule, the result in assay [8], in assay [9] and in assay [10] was inactive. In addition, the AC50 (as a rule, the midpoint of the concentration-response curve, whichever way the signal moves) in [5] was 24.4 µM (active).

For the molecule `NNC(=O)CCCCC(=O)NN`, the outcome in [1], in [2], in assay [3], in assay [4], in assay [5] and in [6] was inactive. Moreover, the molecule was classed as inactive in assay [7], in [8], in [9] and in assay [10].

In the case of `O=C(O)CCC(F)(F)C(F)(F)C(F)(F)C(F)(F)C(F)(F)F`, the molecule was called inactive in assay [1], in [2], in assay [3], in assay [4], in [5] and in assay [6]. Moreover, the molecule was called inactive in [7], in assay [8], in assay [9] and in assay [10].

With `CCCCCCCCCCCCCCCC(=O)OC`, the outcome in assay [1], in assay [2], in assay [3], in [4], in [5] and in assay [6] was inactive. For the same molecule, the molecule was classed as inactive in [7], in assay [8], in assay [9] and in [10].

Turning to `NNc1nc(-c2ccc([N+](=O)[O-])cc2)cs1`, the molecule was called inactive in [1], in assay [2], in assay [3], in assay [4], in assay [5] and in assay [6]. Further, the result in assay [8], in assay [9] and in assay [10] was inactive. The AC50 in assay [7] is 51.3 µM (active).

Consider `CC1CCC(CO)CC1` (configuration not stated), for which the molecule was called inactive in assay [1], in [2], in assay [3], in [4], in [5] and in assay [6]. Also, the molecule was classed as inactive in assay [7], in assay [8], in [9] and in [10].

Turning to `CC(=O)CC(C)C`, the outcome in assay [1], in [2], in [3], in [4], in assay [5] and in assay [6] was inactive. Besides, the molecule was classed as inactive in assay [7], in assay [8], in assay [9] and in [10].

Consider `CCC1CO1` (configuration not stated), for which the molecule was called inactive in assay [1], in assay [2], in assay [3], in [4], in [5] and in assay [6]. Further, the call in assay [7], in [8] and in assay [10] was inactive.

On to `FC(F)(F)C(F)(F)C(F)(F)C(F)(F)I`, for which the result in [1], in [2], in assay [3], in assay [4], in assay [5] and in [6] was inactive. In addition, the call in assay [7], in assay [8], in assay [9] and in [10] was inactive.

As for `Oc1ccc(Cc2ccccc2O)cc1`, the outcome in assay [1], in assay [2], in [3], in assay [4], in assay [5] and in assay [6] was inactive. Besides, the outcome in assay [7], in assay [8], in assay [9] and in assay [10] was inactive.

As for `O=C(NCc1ncc(C(F)(F)F)cc1Cl)c1c(Cl)cccc1Cl`, the call in assay [1], in [2], in assay [3], in assay [4], in assay [5] and in assay [6] was inactive. The result in assay [7], in assay [8], in assay [9] and in [10] was inactive.

Turning to `O=S(=O)(O)c1ccc2cc(O)ccc2c1`, the call in assay [1], in [2], in assay [3], in assay [4], in assay [5] and in [6] was inactive. For the same molecule, the result in assay [7], in assay [8] and in [10] was inactive.

As to `CCCCCCCCCCCCCCC`, the result in [1], in assay [2], in [3], in assay [4], in assay [5] and in [6] was inactive. The molecule was called inactive in assay [7], in assay [8], in assay [9] and in assay [10].

In the case of `CC(C)CCOCCC(C)C`, the outcome in assay [1], in [2], in assay [3], in assay [4], in assay [5] and in [6] was inactive. Besides, the outcome in assay [7], in assay [8], in assay [9] and in assay [10] was inactive.

As to `Cn1sccc1=O`, the molecule was classed as inactive in assay [1], in assay [3], in assay [4], in assay [5], in [6] and in assay [9]. For the same molecule, the AC50 in assay [2] is 163 µM (active); in [7] it was 161 µM (active); in [8] it was 163 µM (active); in assay [10], 159 µM (active).

In the case of `OCC1CCC(CO)CC1` (configuration not stated), the call in assay [1], in assay [2], in assay [3], in assay [4], in [5] and in assay [6] was inactive. Besides, the molecule was called inactive in assay [7], in [8], in assay [9] and in [10].

For `CCCCCCCCCCCC(=O)NCCCN(C)C`, the concentration at half-maximal activity (AC50) is 14.9 µM (active) in assay [1]; 16.9 µM (active) in assay [2]; 18.1 µM (active) in assay [5]; 17.5 µM (active) in assay [7]; 19.8 µM (active) in assay [8]; 19.6 µM (active) in assay [10]. In addition, the molecule was classed as inactive in [3], in [4], in assay [6] and in [9].

As for `COc1cccc(O)c1`, the call in assay [1], in [2], in assay [3], in [4], in [5] and in assay [6] was inactive. Further, the result in assay [7], in assay [8], in [9] and in [10] was inactive.

In the case of `CCOC(=O)CN[C@@H](C(=O)N1CC[C@H]1C(=O)NCc1ccc(/C(N)=N/O)cc1)C1CCCCC1`, the result in assay [1], in assay [2], in [3], in assay [4], in assay [5] and in assay [6] was inactive. For the same molecule, the result in [7], in assay [8], in assay [9] and in [10] was inactive.

Regarding `Oc1c(Cl)ccc(Cl)c1Cl`, the molecule was called inactive in assay [1], in [2], in assay [3], in assay [4], in [5] and in assay [6]. For the same molecule, the result in [7], in [8], in [9] and in [10] was inactive.
